Molecules are shown by their SMILES. Compounds without any hit were thinned out: in the full panel of roughly 83,000, 20% have a hit.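 Growth was measured after 48 h exposure to one concentration of compound in 96-well plates. Values under 10 count as active.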 A number with no mark means an inactive call. Active and inactive are the calls of the source.

For the test, the system named is MDA-MB-435 melanoma. Description: NCI-60 one-dose screen, 48 h (100 = growth as untreated, 0 = no growth, -100 = all killed). As to conditions: 10 µM. Here is the method: Growth inhibition of the MDA-MB-435 human Melanoma tumor cell line is measured as a screen for anti-cancer activity. Cells are grown in 96 well plates and exposed to the test compound for 48 hours. Compounds are tested at a single concentration, which is 10^-5 M for most compounds. The reported endpoint is percent growth (GI% or GIPRCNT), where numbers from 0 - 100% represent growth inhibition, and numbers from -100% - 0 represent cell death. For example, a value of 40 represents 60% growth inhibition. A value of 0 means no net growth occurred over the course of the experiment. A value of -40 indicates 40% of cells at the beginning of the experiment died by the end of the experiment. A value of -100 means all cells are dead at the end of the experiment.
NCI-60 Human Tumor Cell Lines Screen was performed using the standard one-dose NCI protocol, which is described in more detail at https://dtp.cancer.gov/discovery_development/nci-60/default.htm.
Compounds with GIPRCNT values below 10 were considered active. Activity score was based on GIPRCNT using the following formula: […]
Score is 0 for GIPRCNT values of 100 or above, 50 for GIPRCNT values of 0, and 100 for GIPRCNT values of -100.
As to `O=c1oc2c3ccc4cnccc4c3[nH]c2c2ccccc12`, the growth is -69.8% (active). `CCOC(=O)c1cc2c(n1Cc1cc(OC)cc(OC)c1)-c1oncc1CC2`: the growth was -37% (active). The result for `COc1ccccc1CNCCCN1C(=O)c2ccc3c4c(ccc(c24)C1=O)C(=O)N(CCCNCCNCCCN)C3=O` reads 10.4%; that for `COc1ccc2oc(=O)cc(C3c4ccc([nH]4)C(c4cc(=O)oc5ccc(OC)cc45)c4ccc([nH]4)C(c4cc(=O)oc5ccc(OC)cc45)c4ccc([nH]4)C(c4cc(=O)oc5ccc(OC)cc45)c4ccc3[nH]4)c2c1` (stereo not given), 1.62% (active).

On to `O=C(Nc1ccc(Oc2ccc(Nc3nc4ccccc4s3)cc2)cc1)Nc1ccc(Cl)c(Cl)c1`, for which the growth was 25.4%. The result for `CC1(C)CNC(=O)N1` reads 102%.

For `COc1ccc(CSc2nc3cc(OC)c(OC)cc3c(=O)n2-c2ccc(OC)cc2OC)cc1`, the growth was 62%. The result for `C[C@@H]1C(=O)N(C[C@H](Cc2ccccc2)NC(=O)OCc2ccccc2)[C@]1(Cc1ccccc1)C(=O)OCc1ccccc1` reads 52%. Consider `CCc1ccc(Nc2cc(C)nc3nc(C)nn23)cc1`, for which the growth is -97.2% (active).

For the compound `COc1cccc(-c2nnc(COc3ccc(-c4nc5ccccc5[nH]4)cc3OC)o2)c1`, the growth was 94.9%. Next, `CC(C)OCc1cc(CN2CCN(c3cccc(Cl)c3)CC2)c(O)c2ncccc12`: -28.5% (active); `COc1cc(NS(C)(=O)=O)ccc1Nc1c2ccc(Cl)cc2nc2c(OC)cccc12`: 51%; `CC(C)C[C@H](NC(=O)Cn1ccc2ccccc2c1=O)B(O)O`: 3.38% (active).

With `O=C(Nc1cccc(-c2nc3ccccc3[nH]2)c1)c1cccc(NC(=O)c2ccco2)c1`, the growth is -1.71% (active). Next, `CC1=CSC2=NC(c3ccc(Cl)c(Cl)c3)=CC(c3ccc(Cl)cc3)N12` (stereo not given): 10.4%. The result for `C#C[C@]1(O)CC[C@H]2[C@@H]3CC[C@H]4CC(F)(F)CC[C@]4(C)[C@H]3CC[C@@]21C` reads 84%. Next, `CCOC(=O)C1=C(Nc2ccc(OC)cc2)C(N)=NC1=N`: -43.1% (active). Regarding `CCCCCCCCCCCCCC[n+]1ccccc1`, the growth is -87.6% (active). Next, `COc1ccc(/C(CS(=O)(=O)c2ccccc2)=N\O)cc1`: 94.1%.

Regarding `O=C(c1ccccc1)C(Sc1ccccc1)c1ccccc1` (stereo not given), the growth was 107%. With `COc1ccccc1NC1=C(N2CCCCC2)C(=O)c2ccccc2C1=O`, the growth was 93.2%. On to `CCOC(=O)c1ccc(NC(=O)Nc2nncs2)cc1`, for which the growth was -41.3% (active). The result for `COC1OC2COC(c3ccccc3)OC2C(=O)C1NC(=O)c1ccccc1` (stereo not given) reads 96.4%. Next, `CCOCC[P+](c1ccccc1)(c1ccccc1)c1ccccc1`: 28.8%; `Cc1[nH]nc2c(=S)[nH]c(=O)[nH]c12`: 102%. The result for `[O-]c1c[n+](-c2ccc(Cl)cc2)no1` reads 100%. For `C/C=C\COc1cc(C)c(Cl)cc1Cl`, the growth was 98%. Consider `CC(C)CCN(CCCNc1c2c(nc3cc(Cl)ccc13)CCCC2)CCC(C)C`, for which the growth was 86.2%. Next, `Oc1ccc(/C=N\Nc2ccccn2)c(O)c1`: 34.2%; `COc1ccc(COC(=O)CC(C)C)cc1`: 107%; `CCc1ccc(-c2nnc(COc3ccc(-c4nc5ccc(C)cc5[nH]4)cc3OC)o2)cc1`: 36.8%. Next, `CCCCCCCCCCCCCC[n+]1ccc(C)cc1`: -64.8% (active); `Cc1ccc(S(=O)(=O)Nc2cccc3[nH]c(C(F)(F)F)nc23)cc1`: -31.5% (active); `COCCOC(=O)NC(=O)Nc1ccc(/C(=N/O)c2ccc(Cl)cc2)cc1`: 3.81% (active). Next, `C[N+]1(CC2CO2)CCCCCC1` (stereo not given): 102%; `FC(F)(F)c1ccc(-c2cnc(Cl)nc2NCc2cc(C(F)(F)F)cc(C(F)(F)F)c2)cc1`: 14.3%. Consider `CCOC(=O)c1c(C)n(-c2ccc(Cl)cc2)c2ccc(OC(=O)/C=C/c3ccccc3)cc12`, for which the growth is 9.43% (active). The result for `O=C(OCC1OC(n2cc(C(F)(F)F)c(=O)[nH]c2=O)CC1OC(=O)c1ccc([N+](=O)[O-])cc1)c1ccc([N+](=O)[O-])cc1` (stereo not given) reads 50.6%; that for `COc1cc(C2C(C#N)=C(c3c[nH]c4ccccc34)Nc3nc(N)[nH]c(=O)c32)cc(OC)c1OC` (stereo not given), 38.1%; that for `O=C(Cn1ccc(=O)[nH]c1=O)c1ccc([N+](=O)[O-])o1`, 97.1%.

Values taken from PubChem BioAssay (NCI).
